According to the supplement of paper PMC9877034:
Where a name gives a salt, the structure may show the parent alone. The full ranking holds about 1,000 compounds; the median of “cFRET/donor change relative to DMSO, normalised to beta-lapachone positive control (supercomplex I-IV assembly)” is about 0.18, and the lowest 2% start at about -1. For the sample, the lowest values were picked, then their nearest neighbours and some compounds at random.

system: C2C12 (NDUFB8-AcGFP / COX8A-DsRed-Monomer FRET reporter); assay: cFRET/donor change relative to DMSO, normalised to beta-lapachone positive control (supercomplex I-IV assembly) (fraction of beta-lapachone effect); higher = more respiratory supercomplex assembly; conditions: 40 µM; 24 h
Description: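 Cells were treated with 40 uM compound for 24 h and imaged on an IN Cell Analyzer 6000. Corrected FRET was divided by donor signal (cFRET/donor) and measured in two replicate experiments. The score is (mean cFRET/donor of compound - mean DMSO) / (mean beta-lapachone 40 uM - mean DMSO). Compounds flagged for prominent cell death, abnormal morphology or decreased cell number were excluded.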

Row | SMILES | cFRET/donor change
1 | C[C@]12CC[C@@H]3c4ccc(O)cc4C[C@@H](CCCCCCCCC[S+]([O-])CCCC(F)(F)C(F)(F)F)[C@H]3[C@@H]1CC[C@@H]2O (stereo partly drawn) [Fulvestrant] | 0.0846
2 | O=c1cc(-c2ccc(O)cc2)oc2cc(O)cc(O)c12 [Apigenin] | -1.74
3 | O=C1NC(=O)/C(=C\c2ccc3nccnc3c2)S1 | 2.84
4 | Cc1cn(C2C=CC(CO)O2)c(=O)[nH]c1=O (stereo not drawn) [2',3'-didehydro-3'-deoxythymidine] | 0.515
5 | CCCCC#Cc1nc(NC)c2ncn([C@@H]3O[C@H](CO)[C@@H](O)[C@H]3O)c2n1 | 0.242
6 | Clc1ccc(C(c2ccccc2Cl)C(Cl)Cl)cc1 (stereo not drawn) [1-(2-Chlorophenyl)-1-(4-chlorophenyl)-2,2-dichloroethane] | 0.237
7 | NC(=S)c1ccc[n+]([C@@H]2O[C@@H](COP(=O)([O-])OP(=O)(O)OC[C@H]3O[C@@H](n4cnc5c(N)ncnc54)C(OP(=O)(O)O)[C@H]3O)C(O)C2O)c1 (stereo partly drawn) [Thio-NADP sodium] | -0.317
8 | CN(C)c1ccccc1CN1CCCN(Cc2ccccc2N(C)C)C1c1ccncc1 | 0.598
9 | CC(C)c1c(C(=O)Nc2ccccc2)c(-c2ccccc2)c(-c2ccc(F)cc2)n1CC[C@@H](O)C[C@@H](O)CC(=O)O [Atorvastatin calcium salt trihydrate] | -0.0539
10 | O=C(Nc1ccc2[nH]ncc2c1)C1CCC1 [Rhodblock 6] | 0.156
11 | COc1ccc(Br)cc1S(=O)(=O)NC(=O)/C=C/c1ccccc1Cc1ccc2ccccc2c1 | 0.583
12 | CC[C@@]1(O)C(=O)OCc2c1cc1n(c2=O)Cc2cc3c(CN(C)C)c(O)ccc3nc2-1 [Topotecan hydrochloride hydrate] | -3.92
13 | CC(C)[C@H](N)C(=O)OCC(CO)OCn1cnc2c(=O)[nH]c(N)nc21 (stereo partly drawn) [Valganciclovir hydrochloride hydrate] | -0.064
14 | NCCCS(=O)(=O)O [3-Amino-1-propanesulfonic acid sodium] | -2.05
15 | CCN1CCCC1CNC(=O)c1cc(S(N)(=O)=O)ccc1OC (single isomer, unassigned; (-)) [(-)-Sulpiride] | 0.312
16 | CC1(C2CCCC2)Cc2cc(OCC(=O)O)c(Cl)c(Cl)c2C1=O (stereo not drawn) | 0.0296
17 | CCOC(=O)[N-]c1c[n+](N2CCOCC2)no1 [Molsidomine] | 0.0144
18 | Nc1nc2ccc(Cl)cc2n2c(-c3ccccc3)nnc12 | -1.23
19 | NC(=O)C1=CN(C2OC(COP(=O)(O)OP(=O)(O)OC[C@H]3O[C@@H](n4cnc5c(N)ncnc54)C(OP(=O)(O)O)[C@H]3O)C(O)C2O)C=CC1 (stereo partly drawn) [NADPH tetrasodium] | -0.198
20 | O=C(O)CCc1ccc(NCc2cccc(Oc3ccccc3)c2)cc1 | -0.4
21 | CCCCCCCCCCCCCCCC(=O)OC[C@H](COP(=O)(O)OCCNC(=O)[C@H](C)NC(=O)CC[C@@H](NC(=O)[C@H](C)NC(=O)[C@@H](C)O[C@H]1[C@H](O)[C@@H](CO)OC(O)[C@@H]1NC(C)=O)C(N)=O)OC(=O)CCCCCCCCCCCCCCC (stereo partly drawn) [Mifamurtide] | -0.0931
22 | CN(C)CCC(c1ccc(Br)cc1)c1ccccn1 (racemic) [(±)-Brompheniramine maleate] | 0.0175
23 | Cc1cc(Nc2ncc3cc(-c4c(Cl)cccc4Cl)c(=O)n(C)c3n2)ccc1F | -0.253
